According to PubChem BioAssay (Tox21):
Values joined by “and” are separate entries in the source; they are usually repeats but may differ in a detail not shown here. Equal values may be shown once. Results filed as inconclusive are left out. Where a call stands in place of a potency, no number is given. Unmarked numbers belong to inactive results. Active and inactive are the calls of the source. Calls come from the whole dose curve; as a rule, active = well fitted cell-killing curve with a large enough effect in the repeat runs; inconclusive = weak or mixed curves, or effect the other way; inactive = flat fitted curve, though single readings scatter. Residues, ends and D or L forms follow the SMILES beside them.
Potency is the fitted concentration of half-maximal effect.

Experiment: qHTS RealTime-Glo MT Cell Viability Assay in HEK293 cells - 32 hour (AID 1224868); note: nearly all actives have a fitted effect of over 50% in size; for activity change, negative = cytotoxic: top concentration of the series differs between compounds
Conditions: RealTime-Glo luminescence; series mostly up to 76.8 µM; activity change, negative = cytotoxic: at the top concentration
Description: National Center for Advancing Translational Sciences [NCATS]
NIH Chemical Genomics Center [NCGC]
U.S. Environmental Protection Agency [EPA]
National Institutes of Environmental Health Sciences [NIEHS]
National Toxicology Program [NTP]
U.S. Food and Drug Administration [FDA]
Measure of cell viability is critical in the cell-base assay. Analysis of cell viability is necessary for the characterization of cell responses to cytotoxic drugs and environmental stress. A RealTime-Glo MT Cell Viability Assay to monitor cell viability in real time of continues cell culture during 40 hours of compound treatment was used to screen Tox21 10K library compounds in Hek293 cells. The RealTime-Glo MT Cell Viability Assay is a nonlytic, homogeneous, bioluminescent method to measure cell viability in real time using a simple, plate-based method. The assay involves adding NanoLuc luciferase and a cell-permeant prosubstrate to cells in culture. Viable cells reduce the proprietary prosubstrate to generate a substrate for NanoLuc luciferase. This substrate diffuses from cells into the surrounding culture medium, where it is rapidly used by the NanoLuc Enzyme to produce a luminescent signal. The signal correlates with the number of viable cells, making the assay well suited for cytotoxicity studies.
Tox21 Assay Protocol Summary:
The mixture of Hek293 cell suspension and reagents were dispensed at 600cells/6 ul/well in 1536-well tissue culture treated black solid bottom plates using a Multidrop dispenser. After the assay plates were incubated at a 37 C/5% CO2 incubator for 5 hours, 23 nL of compounds dissolved in DMSO, positive and negative controls was transferred to the assay plate by a pintool work station. The plates were incubated at 37 C for 40 hours. The luminescence intensity were measured at 0h, 8h, 16h, 24h, 32h and 40h time points using ViewLux plate reader during compound treatment.
With `CCCC(O)C(CC)CO` (stereo not given) the Potency was “inactive”. In the case of `Nc1ccc(C(=O)O)cc1`, the Potency is reported as “inactive”. With `CC(O)CO` (stereo not given) the Potency was “inactive”. With `NS(=O)(=O)c1cc(C(=O)O)c(NCc2ccco2)cc1Cl` the Potency was “inactive”. With `O=C(O)CCCCCCCC(=O)O` the Potency was “inactive”. For `O=NO`, the Potency was “inactive”. For `CCCN(CCC)S(=O)(=O)c1ccc(C(=O)O)cc1`, the Potency was “inactive”. With `C/C=C/c1ccc(OC)cc1` the Potency was “inactive”. In the case of `COC(=O)[C@H](Cc1ccccc1)NC(=O)[C@@H](N)CC(=O)O` (H-Asp-Phe-OMe), the Potency is reported as “inactive”. With `O=S(=O)(O)c1ccc2cc(O)ccc2c1` the Potency was “inactive”. For `Cn1c(=O)c2[nH]cnc2n(C)c1=O`, the Potency was “inactive”. For `COc1ccc2[nH]cc(CCNC(C)=O)c2c1`, the Potency was “inactive”. With `Nc1ccc(O)c(C(=O)O)c1` the Potency was “inactive”. With `O=C(O)CS` the Potency was “inactive”. With `Cc1cn([C@H]2C[C@H](N=[N+]=[N-])[C@@H](CO)O2)c(=O)[nH]c1=O` the Potency was “inactive”. For `O=C(c1ccccc1)c1ccccc1`, the Potency was “inactive”. With `Nc1ccn([C@H]2CC[C@@H](CO)O2)c(=O)n1` the Potency was “inactive”. For `CC(=O)OCC(COC(C)=O)OC(C)=O`, the Potency was “inactive”. For `NC(N)=NC(=O)c1nc(Cl)c(N)nc1N`, the Potency was “inactive”. With `O=C(C1CCCCC1)N1CC(=O)N2CCc3ccccc3C2C1` (stereo not given) the “activity change, negative = cytotoxic” value was -22% [at 35.3 µM]. For `O=C(O)c1[nH]n(-c2ccc(S(=O)(=O)O)cc2)c(=O)c1N=Nc1ccc(S(=O)(=O)O)cc1`, the Potency was “inactive”. In the case of `O=C(O)c1cc(N=Nc2ccc(S(=O)(=O)Nc3ccccn3)cc2)ccc1O`, the Potency is reported as “inactive”. For `CCCCCCCCCCCCCCCC(=O)O`, the Potency was “inactive”. For `CC1(C)[C@@H]2CC[C@@]1(C)C(=O)C2`, the Potency was “inactive”. For `N=C(N)c1ccc(OCCCCCOc2ccc(C(=N)N)cc2)cc1`, the Potency was 12.2 µM (active) and 16.6 µM (active). For `O=C1CN(/N=C/c2ccc([N+](=O)[O-])o2)C(=O)N1`, the Potency was “inactive”. For `CCOc1ccc(NC(=O)CC(C)O)cc1` (stereo not given), the Potency was “inactive”. With `O=C(O)C(=O)O` the Potency was “inactive”. With `O=C(O)CCCCC(=O)O` the Potency was “inactive”. With `CCC1(c2ccccc2)C(=O)NCNC1=O` the Potency was “inactive”. In the case of `NNC(=O)c1ccncc1`, the Potency is reported as “inactive”. For `O=C(O)CCC(=O)O`, the Potency was “inactive”. With `O=C(O)c1cccnc1` the Potency was “inactive”. For `Cc1cc(=O)n(-c2ccccc2)n1C`, the Potency was “inactive”. For `Cc1ccc(S(=O)(=O)NC(=O)NN2CCCCCC2)cc1`, the Potency was “inactive”. In the case of `NC(=O)c1cnccn1`, the Potency is reported as “inactive”. With `CC(=O)Nc1nnc(S(N)(=O)=O)s1` the Potency was “inactive”. For `CCCNC(=O)NS(=O)(=O)c1ccc(Cl)cc1`, the Potency was “inactive”. For `CC(=O)NS(=O)(=O)c1ccc(N)cc1`, the Potency was “inactive”. For `Cc1cc(=O)[nH]c(=S)[nH]1`, the Potency was “inactive”.
